PubChem BioAssay AID686978 (National Center for Advancing Translational Sciences (NCATS), 2013)
In all, about 420,000 compounds went through this assay and about 64,000 (15%) were called active. Another 27% or so got no clear call; they are omitted. Not all results are given here. A number with no mark means an inactive call. Calls follow the shape of the dose curve; as a rule, active = well fitted inhibition curve with a large enough effect; inconclusive = small, poorly fitted or top-dose-only effect; inactive = flat fitted curve, though single readings scatter.

experiment: qHTS for Inhibitors of human tyrosyl-DNA phosphodiesterase 1 (TDP1): qHTS in cells in absence of CPT; conditions: DT40 Tdp1-/- hTDP1 cells, no CPT, ATP luminescence, 48 h; activity change, negative = growth inhibition: at 46.2 µM (top of the series); also: nearly all actives have a fitted effect of over 55% in size
Method in brief: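 No-CPT arm: Tdp1-/-;hTDP1 DT40 cells (400/well) plus compounds, incubated ≥48 hr at 37 °C. Readout CellTiter-Glo luminescence.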
% is scaled to controls: 0 for no effect and ±100 for the full control effect; potency is read from the fitted curve at half-maximal effect.

SMILES | activity change, negative = growth inhibition | Potency
CC(C)(C)c1ccc(C(=O)NCCC(=O)NCc2ccco2)cc1 | -22.6% | 
O=C(/C=C/c1ccccc1[N+](=O)[O-])OC1CCCCC1=O (stereo not given) | 10.5% | 
CCCNC(=O)c1cc(C2CCCCN2S(=O)(=O)c2ccc(C#N)cc2)on1 (stereo not given) | -5.54% | 
COc1ccc(NC(=S)Nc2ccc(S(N)(=O)=O)cc2)c(C)c1 | -13.9% | 
Cn1c2c(c(=O)n(C)c1=O)C(c1ccc(O)cc1)Nc1ccccc1O2 (stereo not given) | -2.2% | 
CC(NC(=O)CCCC1CCCCC1)c1ccc(S(N)(=O)=O)cc1 (stereo not given) | -26.5% | 
Cc1cc(C(=O)CC#N)c(C)n1CC(F)(F)F | -20.7% | 
Nc1ccc2c(c1)C(O)c1ccc(Cl)cc1-2 (stereo not given) | -1.47% | 
Cc1ccsc1/C=N/n1c(=S)[nH]nc(C)c1=O |  | 13 µM (active)
CC[C@@H]1CC2=C(C(=O)OC(C)(C)O2)[C@@H](CC)O1 | -9.09% | 
CCOC(=O)CSc1ncc(-c2cccc(Cl)c2)cn1 | 0.41% | 
CNc1nc2c(C)cccn2c(=O)c1C=Nc1ccc(OC)cc1 | 8.41% | 
CCc1nc2ccc(C(=O)Nc3cc(-c4ccccc4)ccc3OC)cn2c1N(CC)CC(=O)N(C)C |  | 11.6 µM (active)
Cc1c(CN2CCC(n3nccc3NC(=O)CCc3ccccc3)CC2)cnn1C | 22.2% | 
O=C(NCCc1ccccc1)c1ccc2c(c1)N(Cc1ccc(F)cc1)C(=O)c1ccccc1S2(=O)=O |  | 13 µM (active)
CCC(=O)NC(Nc1cc(C)ccn1)(C(F)(F)F)C(F)(F)F | -7.28% | 
CNS(=O)(=O)c1cccc(C(=O)OCC(=O)N2c3ccccc3NC(=O)C2(C)C)c1 | -12.8% | 
Cn1nnnc1SCC(=O)N1CCN(Cc2ccccc2)CC1 | -18.7% | 
Fc1cccc(Cc2noc(CN3CCN(c4cnccn4)CC3)n2)c1 | -6.03% | 
CC(=O)CSc1nnc(CSc2ncccn2)n1C1CCCCC1 | -0.234% | 
Cc1cc(OCCCCOc2ccc(C#N)cc2)ccc1[N+](=O)[O-] |  | 8.2 µM (active)
CCCCN(CCCC)CCCNC(=O)CN1C(=O)COc2ccc(S(=O)(=O)N3CCC(C)CC3)cc21 |  | 9.2 µM (active)
COc1ccc(S(=O)(=O)N2CCOCC2)cc1C(=O)Nc1nc2ccccc2s1 | -18.8% | 
O=C(Nc1cccnc1Oc1ncnc2cc(Cl)ccc12)c1ccc(F)cc1 | 1.07% | 
CC(CO)(CO)NC(=O)c1ccc(=O)[nH]n1 | 7.23% | 
O=C(Cn1cnc2cc([N+](=O)[O-])ccc2c1=O)NC(=O)NCc1ccccc1 | 0.964% | 
CC(C)c1cc(NCc2ccccn2)n2c(nc3ccccc32)c1C#N |  | 11.6 µM (active)

SMILES | activity change, negative = growth inhibition | Potency
O=[N+]([O-])c1ccc2c(c1)C(O)n1nc(-c3ccccc3)nc1S2 (stereo not given) | -9.02% | 
Cc1c(NC(=O)CSCc2ccccc2)cccc1C(=O)O | 7.62% | 
COc1ccc(OC)c(NC(=O)CCN2CCC(C)CC2)c1 | -7.7% | 
CCOCC(=O)Nc1ncc(S(=O)(=O)c2ccc([N+](=O)[O-])cc2)s1 | -18.6% | 
Cn1c2ccccc2n2c(=O)c(=O)n(CC(=O)c3ccc(F)cc3)nc12 | 1.31% | 
O=C(C1CCCO1)N1CCN(C(=S)NC2CC2)CC1 (stereo not given) | 1.54% | 
Cc1cc(/C=N/NC(=O)c2cccnc2)c(C)n1CC(C)C | -0.506% | 
CC(=O)c1ccc(S(=O)(=O)Nc2ccc(C(=O)NCC(c3ccccc3)N(C)C)cc2)cc1 (stereo not given) | -4.49% | 
CC(C)(C)NC(=O)Cn1cnc2cc([N+](=O)[O-])ccc2c1=O | 1.61% | 
O=C(CCCCCN1C(=O)c2cccc3cccc(c23)C1=O)NCc1ccco1 | -20.4% | 
CCN1C(=NCc2ccc(OC)cc2)N[C@@H](CCc2ccccc2)[C@H](C(=O)NCc2ccc(OC)cc2)[C@H]1C |  | 9.2 µM (active)
COc1ccc(/C=C/C(=O)Nc2ccc(C34CC5CC(CC(O)(C5)C3)C4)cc2)cc1OC |  | 1.3 µM (active)
CCc1nc2c(OCC(=O)C(C)(C)C)cccn2c1N(C)C(=O)c1ccccc1F | -8.92% | 
COCCCN1C(=O)C(=O)/C(=C(/O)c2ccc3c(c2)CC(C)O3)C1c1cccnc1 (stereo not given) | -3.28% | 
CSc1c(SCc2ccccc2)cnn(Cc2ccccc2)c1=O | -12.4% | 
Clc1ccc(Cl)c(Oc2ccc(Oc3nc(Cl)ccc3Cl)cc2)n1 | -14.1% | 
O=C(CSc1ncnc2sccc12)NC1CCS(=O)(=O)C1 (stereo not given) | 1.97% | 
Cn1c(=O)n(C)c2cc(NS(=O)(=O)c3ccc(F)cc3)ccc21 | -75.4% | 
CC(NCc1nc2ccccc2n1C)C12CC3CC(CC(C3)C1)C2 (stereo not given) |  | 23.1 µM (active)
O=C(Nc1cc(=O)[nH]c2ncnn12)c1ccccc1Cl | -5.75% | 
CCN1CCN(C(=O)CN(C)S(=O)(=O)c2ccc(OC)cc2)CC1 | 3.64% | 
Fc1cccc(Cl)c1COc1ccc(-c2nnco2)cc1 | -11.1% | 
Cc1cccc(C(=O)OCC(=O)Nc2ccc(F)cc2)c1 | -23.4% | 
CC(=O)NCC(=O)N(Cc1ccco1)C1(C(=O)NC2CCCC2)CCCCC1 | -4.34% | 
COc1cccc(NC(=O)N2CCN(C(=O)c3nsc4ccccc34)CC2)c1 | -13.3% | 
COC(=O)C1=C(C)N(C)C(C)=C(C(=O)OC)C1c1cccc(Br)c1 | -23.5% | 
Cc1cc(C)cc(OCC(=O)NC(C)c2ccccc2)c1 (stereo not given) | -23.8% | 

SMILES | activity change, negative = growth inhibition | Potency
Cc1ccccc1NC(=O)Cc1nc(COC(=O)CNC(=O)c2ccc(Cl)cc2Cl)cs1 | -25.5% | 
CCS(=O)(=O)Nc1cc(C(=O)OC)ccc1C(=O)OC | -15.2% | 
O=C(Nc1ccc(Cl)cc1)C1c2cccc[n+]2CC(=O)N1Cc1ccc2c(c1)OCO2 (stereo not given) |  | 1.03 µM (active)
CC(C)CCOc1ccc(C(=O)C[N+]2(C)CCOCC2)cc1 |  | 18.4 µM (active)
CCc1nc2cccnc2n1-c1ccc(C(=O)O)cc1 | 7.89% | 
O=C(OCCOc1ccccc1F)c1cc(S(=O)(=O)N2CCOCC2)ccc1F | -13.6% | 
O=C(N/N=C/c1cccnc1)c1cc2ccccc2cc1O | -19.2% | 
COC(=O)C1=C(C(=O)c2ccc(C)cc2)C(c2ccccc2)n2nnnc2N1 (stereo not given) | -11.2% | 
CCCCC(O)C1=C[N+](=O)CC=C1 (stereo not given) | -15.5% | 
COc1ccc(-c2cc(C(=O)N(C)CC(=O)Nc3ccccc3Cl)c3ccccc3n2)cc1OC |  | 9.2 µM (active)
O=C(COC(=O)Cn1[nH]c(=O)c2ccccc2c1=O)Nc1c(Cl)cccc1C(F)(F)F | -0.552% | 
Oc1ccc(-c2nnc(Nc3ccccc3)c3ccccc23)cc1 | 13.6% | 
CCCCCCCCN1C(=O)[C@H](CC(=O)NCc2cccc3ccccc23)C[C@@]2(C(=O)OC)CCCCC=C12 |  | 20.6 µM (active)
COC(CCN(C)C)(c1ccccc1)c1ccccc1 | -6.55% | 
COc1ccccc1CNC(=O)CCn1c(=O)sc2ccccc21 | -9.01% | 
C=CCn1c(SCc2ccc(Cl)c(Cl)c2)nnc1C(CO)NC(=O)c1ccc(OC)cc1 (stereo not given) |  | 20.6 µM (active)
CC(CCO)Nc1nc2c([nH]1)c(=O)n(C)c(=O)n2C (stereo not given) | -0.337% | 
Cc1c(O)cc(O)c2c(=O)c(-c3ccc(O)cc3)coc12 | -10.6% | 
Cc1ccc(N=C2NC(=O)c3cccc([N+](=O)[O-])c32)cc1 | -21.6% | 
O=C(CCN1CCc2ccccc2C(O)(c2ccccc2)C1)c1ccc2c(c1)OCCO2 (stereo not given) |  | 2.91 µM (active)
C=CCn1c(=O)c(C(=O)Nc2ncccc2O)c(O)c2ccccc21 | -18.9% | 
O=C1C(Cc2ccc(O)cc2)NC(=S)N1Cc1ccccc1 (stereo not given) | 9.72% | 
C[C@H](NS(=O)(=O)c1ccc(Cl)cc1)C(=O)OCC(=O)N1CCOCC1 | 23.5% | 
COc1cc(CN(C(=O)c2ccccc2Br)c2ccccn2)cc(OC)c1OC |  | 13 µM (active)
CCC(C)C(=O)Nc1ccccc1N1CCN(c2ccc(F)cc2)CC1 (stereo not given) |  | 20.6 µM (active)
CCOC(=O)[C@H]1[C@H]2COc3ccccc3[C@@H]2N2C(=O)CN(Cc3ccccc3)C(=O)[C@@]12C | -21.1% | 
COc1ccc(/C=C(\C#N)C(=O)OCC(=O)N(C)C2CCS(=O)(=O)C2)cc1 (stereo not given) | 6.36% | 

SMILES | activity change, negative = growth inhibition | Potency
CC(=O)NC(NC(=S)Nc1c(C)n(C)n(-c2ccccc2)c1=O)C(Cl)(Cl)Cl (stereo not given) | 6.77% | 
CCC(=C/c1sc2ccc3ccccc3c2[n+]1C)/C=C1\Sc2ccc3ccccc3c2N1C |  | 0.092 µM (active)
O=C(CN1CCN(c2cccc(Cl)c2)CC1)Nc1ccc(S(=O)(=O)N2CCOCC2)cc1 |  | 8.2 µM (active)
COc1c(O)cccc1-c1nnn(CCC(=O)OCC(=O)c2ccccc2)n1 | -15.8% | 
Cc1nc(N2CCOCC2)nc2c1CCCC2 | -3.14% | 
CCc1ccc2oc(-c3ccc(C)c(NC(=O)/C=C/c4ccco4)c3)nc2c1 |  | 18.4 µM (active)
Cc1ccc(C(=O)O)cc1NC(=O)c1ccc(Cn2nc(C)c(Cl)c2C)o1 | 1.5% | 
CC(C)C(NC(=O)c1cccc(S(=O)(=O)N2CCOCC2)c1)C(=O)NCCc1ccccn1 (stereo not given) | -8.62% | 
Cc1nc([N+](=O)[O-])c(NCCCO)n1Cc1ccccc1 | 2.67% | 
Cc1ccccc1OCC(O)CN1CCN(c2ccccn2)CC1 (stereo not given) | -1.08% | 
FC(F)(F)c1ccc(-n2cn[nH]c2=S)cc1 | -10.5% | 
COc1ccc(Cn2nnc3c(=O)[nH]c(C4CCN(C(=O)c5ccccc5Cl)CC4)nc32)cc1 | -20.1% | 
O=[N+]([O-])c1cc(-c2nc(-c3ccccc3)no2)ccc1NCc1ccco1 | -21.4% | 
COc1ccc(Cl)cc1NC(=O)CN(C)C(=O)c1cc(-c2cccs2)nn1-c1ccccc1 |  | 18.4 µM (active)
Cc1ccc(C(=O)N2CC(=O)Nc3ccccc32)o1 | 0.857% | 
Cc1ccc(S(=O)(=O)Nc2nc3ccccc3nc2N2CCc3ccccc3C2)cc1 | -23.2% | 
CC1CCc2c(sc3c2C2=NS(=O)(=O)CCN2C=N3)C1 (stereo not given) | -10.8% | 
Clc1ccc(Cn2ncc3c(NCc4cccnc4)ncnc32)cc1 |  | 20.6 µM (active)
O=S1(=O)C[C@@H](N2CCN(CCO)CC2)[C@H](COCc2ccccc2)N1 | 20.9% | 
C[n+]1ccccc1C1CCCC/C1=N\Nc1ccc([N+](=O)[O-])cc1[N+](=O)[O-] (stereo not given) | -16.1% | 
CCOC(=O)c1cnc2[nH]c3ccccc3n2c1=O | -6.89% | 
COc1cccc(NC(=O)N(C)C[C@@H]2Oc3ncc(Br)cc3C(=O)N([C@@H](C)CO)C[C@H]2C)c1 | -25.5% | 
COc1ccc(OC)c(CN2CCN(C(=O)CNC(=O)c3cc(C)cc(C)c3)CC2)c1 | -16.9% | 
COc1ccc(-c2cn3nc(N4CCC(C(=O)Nc5cccc(C)c5C)CC4)sc3n2)cc1 |  | 11.6 µM (active)
